Measurements published in PubChem BioAssay AID2685 (National Center for Advancing Translational Sciences (NCATS), 2010).
About 2,100 (0.66%) of roughly 320,000 compounds were called active. Not shown: some 53% with an inconclusive outcome. The sample holds actives, similar compounds and a random draw of the others, so the mix is not that of the screen. Calls come from the whole dose curve; as a rule, active = well fitted inhibition curve with a large enough effect in the signal ratio, with a control signal flat (not every such curve was filed as active); inconclusive = small, poorly fitted or top-dose-only effect, or effect the other way, or a change in a side signal; inactive = flat fitted curve, though single readings scatter; the % refers to the signal ratio.

Experiment: qHTS Assay for Lipid Storage Modulators in Drosophila S3 Cells;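 for cell number change: cells counted by Cell Tracker Red CMTPX staining in the red channel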
Conditions: BODIPY lipid droplet fluorescence, 18-24 h, cells fed with added oleic acid; cell number change: measured here: cell count max response; series mostly up to 46.1 µM
Procedure, shortened: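 Drosophila S3 cells loaded with oleic acid (400 uM, as added) and compounds at several concentrations; lipid droplets imaged by 488-nm laser-scanning cytometry, 500–530 nm intensity and object ratio to cell channel. Percent activity normalized to 20 uM Triacsin C.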
Potency is the fitted concentration of half-maximal effect.

SMILES | Potency | cell number change [%]
O=C(Nc1cccc(-n2cnnn2)c1)c1ccoc1COc1ccc(Cl)cc1 | 29.1 µM (active) | -18.1
CCCNc1c(NS(=O)(=O)c2ccc(Br)cc2)c(=O)oc2ccccc12 | inactive | -47.1
CC(=O)c1c(C)[nH]c(C(=O)Nc2nccs2)c1C | inactive | 5.23
Fc1ccccc1OCCCCN1CCCCC1 | inactive | 6.04
CCOC(=O)CN1C(=O)C(O)(c2c(C)[nH]c3ccccc23)c2ccccc21 (configuration not stated) | inactive | 8.53
O=C(CCOc1ccccc1)Nc1ccc(S(=O)(=O)N2CCCC2)cc1 | inactive | -12
Cc1nc(N/N=C/c2ccccn2)sc1C | inactive | -10.6
Cc1cc2c(cc1S(=O)(=O)N(C)Cc1ccccc1)n(C)c(=O)c(=O)n2C | inactive | -28.5
CCC1(C(=O)OC)NC(c2ccco2)C2C(=O)N(c3ccc(C)cc3)C(=O)C21 (configuration not stated) | 29.1 µM (active) | -0.0174
C=CCOc1ccc(C(=O)Nc2ccccc2C(=O)NCc2cccnc2)cc1 | 3.26 µM (active) | 18.4
COc1ccc(Cl)cc1C(=O)NNC(=O)c1cccnc1 | inactive | 
C=CCn1c(COc2cc(C)ccc2C(C)C)nnc1SCC(=O)c1c(N)n(C)c(=O)n(C)c1=O | inactive | 25.2
CCCn1c(NC(=O)c2ccc([N+](=O)[O-])o2)nc2ccccc21 | 6.51 µM (active) | -9.34
CCOC(=O)c1c2ccccc2[n+]([O-])n1CCO | 18.4 µM (active) | -10.4
O=C(Nc1ccccc1)c1cccnc1NCCc1ccccc1 | inactive | -3.52
Cn1c(=O)oc2cc(S(=O)(=O)N3CCCCC3)ccc21 | inactive | 4.27
C/C(CC(=O)Nc1ccc(Cl)cc1Cl)=N\NC(=O)c1ccncc1 | inactive | 23
CC1(C)N=C(N)N=C(N)N1c1cccc(C(=O)O)c1 | 29.1 µM (active) | 9.53
CC1CCN(CCCNC(=O)C2CCC(CNS(=O)(=O)c3cccc4nsnc34)CC2)CC1 (configuration not stated) | inactive | 
COc1cc(C(=O)NCCOc2cc(C)cc(C)c2)cc(OC)c1OC | inactive | 3
Cc1cc(OCC(=O)NCc2nc(-c3ccccc3)no2)c(C)cc1Br | inactive | 8.52
Cc1ccc(C)c(OCCOCCN2CCOCC2)c1 | 7.31 µM (active) | 3.66
COc1cc(NS(=O)(=O)c2ccc(NC(=S)NC(=O)c3ccco3)cc2)nc(OC)n1 | inactive | -18.5
O=C(Nc1nccs1)c1ccc(-c2ccc(Cl)cc2Cl)o1 | inactive | -16.9
O=C(CN1C(=O)NC2(CCc3ccccc32)C1=O)c1ccccc1 (configuration not stated) | inactive | 29.9

SMILES | Potency | cell number change [%]
COc1ccc(C2CC(c3ccc4ccccc4c3OC(C)=O)=NN2C(=O)/C=C/c2ccccc2)cc1 (configuration not stated) | 6.51 µM (active) | -4.95
O=C(Oc1ccc(Cl)c2cccnc12)N1CCCCCC1 | inactive | 0.575
Cc1ccc2nc(-c3ccccn3)cc(C(=O)NC3CCN(C)CC3)c2c1 | 25.9 µM (active) | 
COc1ccc(N2C(=O)CC(Sc3nc(C)cc(C)n3)C2=O)cc1OC (configuration not stated) | inactive | 22
CN(Cc1ccccc1)C(=O)COc1ccc(N(C)S(=O)(=O)c2ccc(F)cc2)cc1 | inactive | -1.11
Cc1cccc(C)c1OCC(=O)N1CC2(C)CC1CC(C)(C)C2 (configuration not stated) | inactive | 24
Cc1ccc(S(=O)(=O)N2CCCOC2)cc1 | 20.6 µM (active) | -23.3
CCCn1c(N)c(C(=O)CN(C)CC(=O)Nc2ccccc2C(F)(F)F)c(=O)[nH]c1=O | 7.31 µM (active) | -17.2
O=C(NN=C1CCCC1)c1ccccc1[N+](=O)[O-] | inactive | 7.42
CC1CCCCN1C(=O)c1ccc(Br)o1 (configuration not stated) | inactive | 0.829
COc1ccccc1CC(=O)Nc1cc(OC)c(NC(=O)c2ccccc2)cc1OC | inactive | -14.4
CCC1(c2ccc(F)cc2)NC(=O)N(CC(=O)c2cc(C)n(C3CC3)c2C)C1=O (configuration not stated) | inactive | -20.6
FC(F)(F)c1cc(C(F)(F)F)c2ccc(N3CCN(c4ncccn4)CC3)nc2n1 | inactive | 9.76
Cc1ccc(NC(=O)CN2C(=O)NC(Cc3ccccc3)C2=O)cc1 (configuration not stated) | inactive | 2.72
Cc1cc(C)c(-c2cc(C(=O)Nc3cc(C)ccc3C)[nH]n2)c(O)c1 | inactive | 2.08
Cc1c(CN2CCCC(C(=O)c3cccc(OC(C)C)c3)C2)c(=O)n(-c2ccccc2)n1C (configuration not stated) | inactive | 1.94
COc1ccc(C(CCN2CCCC(C)C2)c2c(OC)cc(OC)c3c(C)cc(=O)oc23)cc1 (configuration not stated) | inactive | 7.77
CCN(CC)CCNC(=O)c1ccc(NC(=O)c2ccc3c(c2)CCC3)cc1 | inactive | 2.22
O=C(NCCN1C(=O)S/C(=C\c2ccc(F)cc2)C1=O)c1cccc(S(=O)(=O)N2CCOCC2)c1 | 13 µM (active) | 
CN(C)CCNC(=O)c1sc2nc(-c3ccccc3)cc(C(F)(F)F)c2c1N | inactive | -18.7
O=C1CN(CC(=O)N2CCOCC2)c2ccccc2O1 | inactive | 
Cn1nnnc1SCC(=O)Nc1ccccn1 | 5.8 µM (active) | -3.74
Cc1cc(NC(=O)CCC(=O)N(CC(=O)NCC2CCCO2)c2ccc3c(c2)OCCO3)no1 (configuration not stated) | inactive | 10.4
CCc1ccc(N2CC(C(=O)NC3CCCCC3C)CC2=O)cc1 (configuration not stated) | inactive | -4.76
COc1ccc(C(C(=O)NCC2CCCO2)N(Cc2cccs2)C(=O)c2snc(C(N)=O)c2N)cc1OC (configuration not stated) | inactive | 25.6

SMILES | Potency | cell number change [%]
CCCSC1=N/C(=C\c2ccc([N+](=O)[O-])o2)C(=O)S1 | inactive | 18.4
CC(=O)N1CCN(c2nc3ccc([N+](=O)[O-])cc3s2)CC1 | inactive | -3.82
COc1ccc(OCC(=O)NCCCn2ccnc2)cc1 | inactive | 17.2
CC1(C(=O)NCc2ccc(Cl)c(Cl)c2)Oc2cccnc2NC1=O (configuration not stated) | inactive | 
COCCCNc1nnc(Cc2ccccc2)c2ccccc12 | inactive | -6.27
Cc1ccsc1C(=O)Nc1ccc(C(=O)O)cc1 | inactive | 
Cc1nn(CC(=O)Nc2ccc(N(C)C)cc2)c(C)c1[N+](=O)[O-] | inactive | -14.5
CCc1ccc2oc(=O)cc(CN3CCN(Cc4ccccc4)CC3)c2c1 | inactive | 4.49
CCCN(CC1CC1)C(=O)COC(=O)c1oc2c(F)cccc2c1C | 1.64 µM (active) | 1.1
O=C(Cc1ccccc1F)Nc1ccc(S(=O)(=O)Nc2ncccn2)cc1 | 0.146 µM (active) | 16.8
CCOC(=O)N1CCN(C(=O)c2ccc(CNS(=O)(=O)c3ccc(OC)cc3)cc2)CC1 | inactive | 
COc1ccc(C(CCN(Cc2ccc(OC)c(OC)c2)C(C)=O)C(C)C)cc1 (configuration not stated) | 0.82 µM (active) | -13.5
Cc1cnc2cc([N+](=O)[O-])ccc2n1 | inactive | 9.36
O=C(OCc1cc(Cl)ccc1OC(F)F)c1cncc(Br)c1 | inactive | 
O=S(=O)(Nc1ccc2nc(N3CCOCC3)sc2c1)c1ccc(Cl)cc1 | inactive | -15.7
CC(=O)c1c(C)[nH]c(C(=O)COC(=O)CN(C)S(=O)(=O)c2ccc(Cl)cc2)c1C | 5.8 µM (active) | 
CNc1c(NS(=O)(=O)c2cc(OC)ccc2OC)c(=O)oc2ccccc12 | inactive | -19.8
O=C(Nc1nc2ccccc2[nH]1)c1ccc(OC(F)F)cc1 | inactive | -15.1
Cc1cc(C)c(C#N)c(Nc2ccc(F)cc2)n1 | inactive | -10.5
OC1(c2ccccc2F)CCN(Cc2nnc(-c3ccccc3)o2)CC1 | inactive | -15
O=C(c1ccc(S(=O)(=O)NCc2ccco2)cc1)N1CCN(Cc2ccccc2F)CC1 | inactive | -10.8
COc1cc(OC)cc(C(=O)NCC(=O)OCC(=O)c2cc(OC)ccc2OC)c1 | 23.1 µM (active) | -7.21
Cn1cccc1C(=O)C(=O)Nc1ccccc1 | inactive | -12.6
COc1ccc(CCNC(=O)Cn2cccc2C(=O)c2ccccc2C)cc1OC | 20.6 µM (active) | -20.4
COc1ccc(-n2ncc3c2CC(C)(C)CC3NC(=O)c2ccnn2C)cc1 (configuration not stated) | 14.6 µM (active) | -19.1

SMILES | Potency | cell number change [%]
CS(=O)(=O)N1CCC(C(=O)Nc2ccc(Cl)c(C(F)(F)F)c2)CC1 | inactive | -15.8
Cc1ccc(CSc2nsc(C)c2C#N)cc1 | inactive | 8.89
COc1ccccc1NC(=O)C1CCCN(S(=O)(=O)c2ccc(-n3cnnn3)cc2)C1 (configuration not stated) | inactive | -7.69
CCOCc1[nH]c(=S)[nH]c(=O)c1Cc1ccc(OCC)cc1 | inactive | 9.42
CC1(C)CC(=O)C=C(Nc2ccc(F)cc2)C1 | inactive | 
Cc1ccc(S(=O)(=O)Cc2ccc([N+](=O)[O-])cc2)cc1 | inactive | -6.56
CC(C)=C1SC(N2CCN(c3cccc(Cl)c3)CC2)=NC1=O | inactive | 5.96
COc1ccccc1N(CC(=O)Nc1cccnc1)S(=O)(=O)c1ccccc1 | inactive | -18
O=C(Nc1ccc(Oc2ncnc3cc(Cl)ccc23)nc1)Nc1cccc(C(F)(F)F)c1 | inactive | -3.74
O=C(c1ccc(F)cc1)C1CCN(Cc2ccc(F)cc2)CC1 | inactive | 16.1
CCOc1ccccc1NC(=O)C(c1ccccc1)N1CCN(C(=O)c2ccco2)CC1 (configuration not stated) | inactive | -20.1
O=C(OCC(=O)N1CCCC1)c1cc(Cl)ccc1Cl | inactive | 4.05
COC(=O)c1c(NC(=O)CN2CCN(C(=O)c3ccco3)CC2)c2c(C)cccc2n1C | inactive | -8.93
O=C(CCN1C(=O)C2C3C=CC(C3)C2C1=O)NC1CCCCC1 (configuration not stated) | inactive | 
Cn1c(=O)n(CC(=O)O)c(=O)c2c1nc1n2CCCN1Cc1ccccc1 | inactive | 6.57
O=C1NC(=S)N/C1=C\c1ccccc1OCc1ccc(C(=O)O)cc1 | inactive | -1.56
CCOc1ccc(NC(=O)C2CCCN2S(=O)(=O)c2ccc(OCC)cc2)cc1 (configuration not stated) | 0.651 µM (active) | 9.72
CCOC(=O)C1CCN(CCC(=O)Nc2ccc(Br)c(C)c2)CC1 | inactive | 0.794
COc1ccc(N=C2S/C(=C\c3ccco3)C(=O)N2CC(C)C)cc1 | inactive | -0.418
Nc1[nH]nc2nc(N3CCOCC3)nc(-c3ccccc3)c12 | inactive | -23.8
Cc1nc(C)c(C(=O)OCC(=O)NCCc2ccc(S(N)(=O)=O)cc2)s1 | inactive | 5.35
COc1cc2c(cc1OC)CN(C(=O)Nc1ccccc1Cl)CC2 | inactive | -24.6
